Results on 30 molecules are retold here after PubChem BioAssay (NCI).

Several values for one entry are separate records, joined by “and”; a condition that tells them apart may be missing. Equal values may be shown once. This is part of a sample that, as a whole, favours compounds with a hit. Of some 83,000 tested, about 20% had one in any assay.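 Cell lines were cultured in 96-well plates, exposed to a single compound concentration, and assessed for percent growth 48 hours later.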 Activity calls are given as the source filed them. How the source made its calls: active means growth percent below 10; inactive means the rest.

The subject of this experiment is MCF7 breast. Description: NCI-60 one-dose screen, 48 h (100 = growth as untreated, 0 = no growth, -100 = all killed). The settings on record: 10 µM unless noted.
`NC(=O)c1[nH]cnc1/N=N/SCC(N)C(=O)O` (stereo not given): the growth is 45.4% [100 µM] (inactive) and 15.8% [100 µM] (inactive). As to `N#Cc1c(SCc2ccccc2)nc(-c2ccccc2)[nH]c1=S`, the growth is 3.22% [100 µM] (active) and -27% [100 µM] (active). The same measure for `O=c1c2ncn(C3CCCCO3)c2n(-c2ccccc2)c(=S)n1-c1ccccc1` (stereo not given): 43.5% [100 µM] (inactive) and 61.3% [100 µM] (inactive).

Consider `COc1cc2c(cc1-c1coc3cc(OCC=C(C)C)ccc3c1=O)OCO2`, for which the growth is -12% [100 µM] (active) and -54.2% [100 µM] (active). As to `C=C1C(=O)OC2C1CC(O)/C(C)=C\CCC1(C)OC21` (stereo not given), the growth was 21.9% [100 µM] (inactive) and -83.3% [100 µM] (active). As for `CC12NC(=C(C#N)C#N)C(C#N)=C3NC(N)=C(C#N)C(=C31)Oc1ccccc12` (stereo not given), the growth was 17.3% [100 µM] (inactive) and -45.9% [100 µM] (active). On to `CC(O)c1cc2c(s1)C(=O)c1ccsc1C2=O` (stereo not given), for which the growth was -56.8% [100 µM] (active) and -91.5% [100 µM] (active).

For the molecule `N#Cc1c(=N)cc2c3ccccc3oc3c(C#N)c(N)[nH]c1c32`, the growth was 74.3% [100 µM] (inactive) and 24.3% [100 µM] (inactive).

For the molecule `C=C1C(=O)OC2/C=C(\CO)C(OC(C)=O)CC(O)/C(C)=C/C(OC(=O)C(C)CC)C12` (stereo not given), the growth is -87% [100 µM] (active) and -86.7% [100 µM] (active). As for `CC(=O)c1cc2c(s1)C(=O)c1sccc1C2=O`, the growth was -67.2% [100 µM] (active) and -100% [100 µM] (active). With `CC(=O)c1cc2c(s1)C(=O)c1ccsc1C2=O`, the growth was -62.9% [100 µM] (active) and -100% [100 µM] (active). For the molecule `C[C@]12CC[C@@H]3c4cc(Br)c(O)c(Br)c4CC[C@H]3[C@@H]1CC(Br)C2=O` (stereo not given in full), the growth is -71.4% [100 µM] (active) and -70.2% [100 µM] (active).

Turning to `N#Cc1sc2nc(/C=C3/C=CC=CC3=O)c(O)n2c1N`, the growth was 30.3% [100 µM] (inactive) and 3.44% [100 µM] (active).

On to `N#Cc1cnn2c1n[n+]([O-])c1ccc(Cl)cc12`, for which the growth was 9.63% [100 µM] (active) and -99.2% [100 µM] (active). The same measure for `CC#CC#C/C=C1\C=CC2(OC=CC2OC(C)=O)O1` (stereo not given): -91.4% [100 µM] (active) and -48.8% [100 µM] (active). With `CCCC(=O)Oc1c2ccsc2c(OC(=O)CCC)c2ccsc12`, the growth was -72.6% [100 µM] (active) and -100% [100 µM] (active). As for `N#CC1C(=O)N(c2ccccc2)NC12OC(=O)c1ccncc12` (stereo not given), the growth is 85.8% [20 µM] (inactive) and 87.1% [20 µM] (inactive). For the molecule `CN(C)CCNc1ccc(NCC[N+](C)(C)Cc2ccc([N+](=O)[O-])cc2)c2c1C(=O)c1c(O)ccc(O)c1C2=O`, the growth was 24.2% [100 µM] (inactive) and -30.3% [100 µM] (active). For `O=C(CCc1ccccc1)On1c(-c2ccccc2)nc2ccccc2c1=S`, the growth is -34.4% [100 µM] (active) and -60.1% [100 µM] (active). Turning to `CC(=O)OC(=C(C#N)C#N)c1nccnc1C(C)=O`, the growth is 106% [20 µM] (inactive) and 75.4% [20 µM] (inactive). As for `CCCCCCCCCc1cc(=O)c2c(O)cc(O)cc2o1`, the growth was -86.1% [100 µM] (active) and -45.1% [100 µM] (active). On to `COc1c2c(c(OC)c3c1c(=O)c1ccccc1n3C)OCO2`, for which the growth is 9.09% [100 µM] (active). On to `CC(C)C1OC23CCCCC2C(C#N)(C#N)C1(C#N)C(=N)O3` (stereo not given), for which the growth is -20.4% [100 µM] (active).

Regarding `CC1OC(OC2C(O[C@H]3CC[C@@]4(C)C(=CC[C@H]5[C@@H]6C[C@@H]7O[C@]8(CC[C@H](C)CN8)[C@@H](C)[C@@H]7[C@@]6(C)CC[C@@H]54)C3)OC(CO)C(O)C2OC2OC(CO)C(O)C(O)C2O)C(O)C(O)C1O` (stereo not given in full), the growth was 91.3% [100 µM] (inactive) and -95.2% [100 µM] (active). For `Nc1cc2c3c(cccc3c1)C(=O)N(c1ccc(OCCN3CCCCC3)cc1)C2=O`, the growth is -95.1% [100 µM] (active) and -100% [100 µM] (active).

Take `CCOC(=O)/C(C#N)=C(/NNc1ccccc1)c1ccncc1C(=O)O`: the growth was 28.2% [100 µM] (inactive) and 39.1% [100 µM] (inactive).

For `COc1cc(CC2c3cc(OC)c(OC)cc3CCN2C)c(Oc2cc3c(cc2OC)-c2c(O)c(OC)cc4c2C(C3)N(C)CC4)cc1OC` (stereo not given), the growth was 20.4% [100 µM] (inactive) and -77.4% [100 µM] (active). With `Oc1ccccc1-c1n[nH]c(-c2ccccc2O)n1`, the growth is -10.7% [100 µM] (active) and -76.4% [100 µM] (active). Consider `CCOC(=O)c1nc2cc(C(F)(F)F)ccc2nc1Nc1ccc(F)cc1`, for which the growth is 34% [100 µM] (inactive) and 3.76% [100 µM] (active). In the case of `CC1=CCC2C3(C)CCC2(C(C)C)C1C3` (stereo not given) (tested in a mixture with another compound), the growth was -76.9% [100 µM] (active) and -91.7% [100 µM] (active).
